# This is a sample that favours compounds with a hit; in the whole collection about 1.4% have one here.
# FAS-TE inh: FAS thioesterase domain inhibitors, primary screen, biochemical, fluorescence intensity, uHTS | recombinant FAS-TE, OMFH fluorogenic substrate, fluorescence endpoint | hit rate 0.67% among 360,000 | AID 602261, 2012 | inhibition, % at 15 µM | Fatty acid synthase (Homo sapiens), P49327;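 active = compounds whose normalised, plate-corrected inhibition of enzyme fluorescence in the single-dose primary screen is 50% or more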;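 note: 0% = DMSO with enzyme and 100% = substrate without enzyme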
# A3G deaminase: APOBEC3G DNA deaminase inhibitors, primary screen, biochemical, fluorescence, single-stranded DNA substrate, uHTS. recombinant A3G, ssDNA deamination FAM/TAMRA fluorescence. inhibition, % at 20 µM. hit rate 0.28% among 330,000. AID 493012, 2011;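 active = inhibition of at least 40% at 20 µM, with no more than 30% in the related APOBEC3A deaminase screen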;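 note: plate controls were DMSO wells with A3G for no effect and wells lacking A3G enzyme for full effect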
# Target sequence (Q9HC16 whole entry, looked up): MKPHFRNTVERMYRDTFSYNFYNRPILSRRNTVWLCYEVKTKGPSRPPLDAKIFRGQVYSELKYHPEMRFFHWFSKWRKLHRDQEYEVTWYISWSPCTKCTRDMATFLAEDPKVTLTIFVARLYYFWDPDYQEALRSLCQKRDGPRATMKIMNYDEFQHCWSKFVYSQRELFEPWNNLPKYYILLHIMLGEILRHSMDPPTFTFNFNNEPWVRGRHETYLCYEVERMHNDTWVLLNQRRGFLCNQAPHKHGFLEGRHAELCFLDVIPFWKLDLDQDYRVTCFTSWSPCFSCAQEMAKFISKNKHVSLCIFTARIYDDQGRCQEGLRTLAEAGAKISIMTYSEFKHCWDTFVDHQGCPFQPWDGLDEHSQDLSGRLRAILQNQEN
# A3A deaminase: APOBEC3A ssDNA deaminase inhibitors, primary screen, selectivity assay for APOBEC3G inhibitor project, biochemical, FAM/TAMRA oligo cleavage fluorescence; recombinant A3A, FAM/TAMRA ssDNA deamination fluorescence; DNA dC->dU-editing enzyme APOBEC-3A (Homo sapiens), P31941; AID 493011, 2011; inhibition, % at 20 µM; hit rate 0.41% among 330,000;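 active = at least 40% inhibition at 20 µM here, with at most 30% in a related deaminase screen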;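 note: plate controls were A3A with DMSO for no effect and wells lacking A3A enzyme for full effect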
# Target sequence (P31941 whole entry, looked up): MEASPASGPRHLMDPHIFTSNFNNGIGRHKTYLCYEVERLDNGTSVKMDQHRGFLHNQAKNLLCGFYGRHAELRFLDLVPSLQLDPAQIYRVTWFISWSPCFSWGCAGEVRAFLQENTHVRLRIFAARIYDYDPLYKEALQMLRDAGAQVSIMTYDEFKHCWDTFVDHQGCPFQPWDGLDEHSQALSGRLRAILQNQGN
# NPR2 activator: human GC-B receptor activators, primary screen, HEK293 GC-B cells, cGMP TR-FRET, EC30 CNP | Atrial natriuretic peptide receptor 2 (Homo sapiens), P20594 | 0% at EC30 CNP, 100% saturating CNP | activation, % at 10 µM | hit rate 0.11% among 370,000 | AID 1920062, 2024;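 active = activation at 10 µM reaching about 35% in either raw or pattern-adjusted values, limit read from the data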
# NPR1 activator: GC-A stimulated cGMP production enhancers – HEK293 GC-A cells, cGMP TR-FRET, EC30 ANP, primary screen | Atrial natriuretic peptide receptor 1 (Homo sapiens), P16066 | 0% at EC30 ANP, 100% saturating ANP | activation, % at 10 µM | hit rate 0.14% among 370,000 | AID 1671463, 2021; in the data active = activation above about 40%
# APOBEC3A confirm: APOBEC3A deaminase inhibitors, retest, confirmation, selectivity assay for APOBEC3G inhibitor project, biochemical, single concentration, fluorescence readout. shares compounds with A3A deaminase. hit rate 63% among 1,400. AID 493151, 2011. recombinant A3A, ssDNA deaminase UDG fluorescence assay. inhibition, % at 20 µM;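 active = inhibition reaching a set limit, 80% of the first screen's cutoff, at 20 µM in any replicate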;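 note: plate controls were DMSO wells with A3A for no effect and wells lacking A3A enzyme for full effect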
# UDG A3A counter: E. coli UDG inhibitors, confirmation, counter-screen for APOBEC3A inhibitor project, biochemical, single concentration, fluorescence, FAM/TAMRA oligo; AID 504714, 2011; inhibition, % at 20 µM; shares compounds with A3A deaminase; UDG counterscreen, FAM/TAMRA uracil oligo fluorescence; 1,000 tested, under 10 active; call rule not given here
# Starred values were filed as active, the others as inactive; x = not tested or not shown.
SMILES,FAS-TE inh,A3G deaminase,A3A deaminase,NPR2 activator,NPR1 activator,APOBEC3A confirm,UDG A3A counter
C#CCNC(=O)C[C@H]1C[C@@]2(C(=O)OC)C(=C[C@H](C3CCCC3)O[C@@H]2C)N(CCc2ccc(OC)c(OC)c2)C1=O,x,x,x,-7.2,-1.7,x,x
O=C(COC(=O)c1ccc([N+](=O)[O-])cc1Cl)Nc1cccnc1Cl,0.7,-2.1,1.8,-3.5,2.3,x,x
COC(=O)c1cc2c(c3c4cc(C)ccc4n(S(=O)(=O)c4ccc(C)cc4)c13)C(=O)N(Cc1ccccc1OC)C2,x,x,x,1.5,3.6,x,x
COc1ccc2c(c1)sc(=N)n2C,-6.1,14.8,43.8*,1.7,2.5,29.0,x
CC1(CC(=O)N/N=C/c2ccc(-c3ccc(C(=O)O)cc3)o2)OCCO1,-6.5,-3.7,-2.7,3.1,0.9,x,x
CCOc1ncccc1C(=O)OCC(=O)N(CC)c1ccccc1,-6.0,-6.0,74.1*,-0.4,-0.3,-1.0,2.2
CC(NC(=S)Nc1ccc(F)cc1)c1ccccc1 (stereo not drawn),2.6,-4.1,88.2*,2.0,1.7,9.8,10.9
CCOC(=O)[C@H](CCc1ccccc1)N[C@@H](C)C(=O)N1Cc2cc(OC)c(OC)cc2C[C@H]1C(=O)O,x,x,x,-7.2,2.4,x,x
COc1ccc(-c2cc(C(F)(F)F)nc(S(=O)(=O)CCCC(=O)Nc3cc(C)on3)n2)cc1OC,1.6,x,x,-2.4,13.2,x,x
O=S1(=O)c2ccc(Br)cc2OCCC2CCCCN21 (stereo not drawn),x,x,x,0.5,1.1,x,x
COc1ccc(-c2nc3ccccc3nc2-c2ccccc2)cc1OC,12.0,-0.6,-6.5,-17.1,-28.6,x,x
CCN(CC)C(=O)CC[C@H]1CC[C@]2(CCCN(S(=O)(=O)c3ccccc3)C2)O1,x,x,x,-2.7,3.3,x,x
Nc1cc(N)nc(SCC(=O)Nc2ccc(Br)cc2Cl)n1,-2.7,17.5,58.4*,4.0,0.6,55.6*,-2.0
CCC[n+]1c2ccccc2cc2ccccc21,-3.5,12.4,47.1*,1.3,5.1,41.9*,-2.3
CCCOc1ccc(/C=c2\sc3nc(-c4ccco4)nn3c2=O)cc1OCC,-5.3,21.3,74.0*,4.3,20.8,29.7*,-3.1
Cn1cccc/c1=N\c1cccc[n+]1C,-5.8,24.3,48.6*,-3.8,0.8,64.7*,-1.3
Cc1nn(CC(=O)NC2C(=O)N3C(C(=O)O)=C(CSc4nnnn4C)CSC23)cc1Br (stereo not drawn),-7.7,-2.4,16.3,-1.4,4.0,x,x
CCN1C(=NCCCOC(C)C)N[C@@H](c2ccccc2)[C@H](C(=O)OC)[C@H]1C,-13.0,13.7,43.7*,0.9,-5.1,60.6*,-2.0
Nc1nc2c(s1)CCCCCCCCCC2,-10.4,18.0,49.5*,-1.1,-7.3,37.8*,1.6
COc1cccc2sc(Nc3nc(-c4ccncc4)cs3)nc12,2.1,1.3,45.2*,-14.9,-17.6,23.6*,-2.9
O=C(/C=C/c1ccco1)Nc1scc(-c2ccccc2)c1C(=O)O,-0.9,19.1,59.3*,2.2,4.2,68.8*,-0.2
Cc1nc2nc(C)n(-c3ccccc3)c2s1,0.6,30.0,48.2,7.1,6.4,46.9*,-2.5
CCCCc1ccc2nc(NC(=O)c3cccs3)sc2c1,x,x,x,-16.1,-9.1,x,x
COc1ccc([C@@H]2[C@@H]3C(=O)N(C(C)(C)C)C(=O)[C@@H]3[C@]3(Cc4ccccc4)C(=O)N(c4cccc(C)c4)C(=O)N23)cc1,28.8,-6.5,0.5,0.0,-1.3,x,x
COc1ccccc1-c1cc2nc(C)c(CCC(=O)NCc3ccc(F)cc3)c(C)n2n1,0.7,-0.6,3.6,-4.9,7.5,x,x
SMILES,FAS-TE inh,A3G deaminase,A3A deaminase,NPR2 activator,NPR1 activator,APOBEC3A confirm,UDG A3A counter
O=C(Nc1ccc(-c2ccccc2)cc1)c1ccco1,-2.4,22.5,42.1*,0.0,0.0,25.7,x
COc1ccc(N2C(=O)CC(Sc3nc(C)c4c(n3)CCCC4)C2=O)cc1 (stereo not drawn),-23.7,-7.8,0.4,7.6,2.7,x,x
CCn1cc(C(=O)NCc2ccc(Cl)cc2)c(=O)c2cc(S(=O)(=O)N3CCOCC3)ccc21,11.8,-5.8,-2.3,-0.4,-1.8,x,x
COC(=O)C1=C(C)N(C)C(=NCC2CC2)NC1c1cccc(C(F)(F)F)c1 (stereo not drawn),x,x,x,-8.8,-13.3,x,x
CCCCc1c(-c2ccccc2OC)ncn1Cc1cccc(F)c1F,x,x,x,-12.1,-10.2,x,x
C[n+]1ccccc1/C=C/c1ccc([N+](=O)[O-])cc1,-11.2,23.2,57.0*,8.3,4.8,62.2*,x
O=C(NCc1ccccc1)[C@@H]1CCCN1C(=O)[C@H]1CCCN1C(=O)C1CCCCC1,x,x,x,0.1,3.2,x,x
COc1ccc(CSCC(=O)N/N=C/c2ccc(OCC(=O)N3CCCCC3)cc2)cc1,-0.3,21.8,52.5*,-1.4,2.2,52.5*,-2.3
CCCCNc1nc2c(S(=O)(=O)c3ccccc3)nnn2c2ccccc12,-2.0,-0.9,-0.2,-3.0,34.1,x,x
COC(=O)[C@]12C[C@H](CC(=O)NCc3cccc4ccccc34)C(=O)N(Cc3ccccc3)C1=C[C@H](C(C)C)O[C@@H]2C1CC1,x,x,x,-1.7,-5.1,x,x
CCN1/C(=C/c2ccc3cc(C)ccc3[n+]2CC)Sc2cc(C)c(C)cc21,-38.9,18.9,56.6*,-13.4,-38.9,79.9*,x
O=C(Nc1ccc2ccccc2c1)C1CC2CCC1C2 (stereo not drawn),x,x,x,-5.2,3.9,x,x
COc1ccc(NS(=O)(=O)c2ccc(S(=O)(=O)N(C)C)cc2)cc1S(N)(=O)=O,-3.1,-5.6,76.8*,3.7,2.0,-1.2,3.3
Clc1ccc(-c2cc(-c3ccccc3)on2)cc1,-10.2,-6.9,94.8*,-1.0,6.1,-7.4,-4.0
O=C(COc1ccc(Br)cc1Br)NN1C(=O)c2ccccc2C1=O,9.5,-8.6,55.2*,4.1,-1.5,11.1*,8.3
Cc1nc2ccc(C(=O)N3CCN(C(=O)OCc4ccccc4)CC3)cc2n1C1CCCC1,x,x,x,-6.7,-3.9,x,x

# Bioassay records deposited in PubChem by Sanford-Burnham Center for Chemical Genomics.
